# Screening data (PubChem BioAssay)
# TDP1 cell CPT: DT40-hTDP1 cell growth loss with CPT; 420,000 tested, 12% active; Potency, µM (series often up to 46.2 µM), for inactives: at the highest dose activity change, negative = growth inhibition, most hits filed as inhibitors; chicken DT40 Tdp1-/-;hTDP1 cells + 20 nM CPT, ATP luminescence, 48 h; further: potency means the concentration at half of the fitted maximal effect; nearly all actives have a fitted effect of over 55% in size
#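 Cell growth measured by CellTiter-Glo luminescence after a minimum 48 h, 37 C compound exposure with 20 nM CPT in Tdp1-knockout DT40 cells stably expressing hTDP1, seeded 400/well; qHTS titration format.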
# HT1080-NT tox: kills 2HG-producing HT-1080-NT fibrosarcoma cells; AID 686970; HT-1080-NT fibrosarcoma viability, CellTiter-Glo ATP luminescence, 48 h; Potency, µM (series often up to 46.1 µM), for the others: at the top dose activity, negative = less viability, usual class: cytotoxic; 360,000 tested, 1.6% active;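 further: NT is the 2HG producing partner of a matched IDH1 knockdown line; potency means the concentration at half of the fitted maximal effect; 0% = DMSO-treated cells and -100% = media-only wells without cells; nearly all actives have a fitted effect of over 55% in size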
#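 Toxicity toward the 2HG-producing NT line was scored as %Activity, normalised to DMSO and no-cell wells, from CellTiter-Glo luminescence after 48 hours' treatment.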
# HT1080 IDH1KD tx: HT-1080 IDH1 knockdown cell toxicity (counter line) | HT-1080 IDH1 knockdown viability, ATP luminescence, 48 h | Potency, µM (highest dose often 46.1 µM), for the others: top-dose activity, negative = toxicity, hits mostly cytotoxic | 360,000 tested, 2% active;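 further: potency means the concentration at half of the fitted maximal effect; 0% = DMSO wells and -100% = cell-free medium wells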
#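 IDH1KD HT-1080 cells, 750/well, RPMI + 5% FBS; compound pinned after 2 h settling; 48 h, 37 °C; CellTiter-Glo luminescence; % activity normalised to DMSO and no-cell wells; curves fitted, classed by r2 and efficacy.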
# TDP1 cell noCPT: qHTS for Inhibitors of human tyrosyl-DNA phosphodiesterase 1 (TDP1): qHTS in cells in absence of CPT. DT40 Tdp1-/- hTDP1 cells, no CPT, ATP luminescence, 48 h. Potency, µM (doses to about 46.2 µM), inactives show at the highest dose activity change, negative = growth inhibition, most hits filed as inhibitors. 420,000 tested, 15% active. AID 686978, 2013; further: potency means the concentration at half of the fitted maximal effect; nearly all actives have a fitted effect of over 55% in size
#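 A cellular qHTS used chicken DT40 cells lacking endogenous Tdp1 but carrying stably transfected human TDP1. Compounds were applied without camptothecin, and cell growth kinetics were judged by ATP-dependent luminescence after ≥48 hr.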
# IL-1B inflam inh: blocks inflammasome-driven IL-1 beta release | activity change, % at 57.5 µM | 360,000 tested, 4.7% active | THP-1 LPS/ATP IL-1B secretion, AlphaLISA, 16 h; active compounds read low; in the data active means activity change below about -50%; inconclusive means mostly about -30% to -49%
#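 THP-1 cells pretreated 1 hr with compounds (up to 57.5 uM final), then stimulated with LPS (250 ng/mL final) plus ATP (1.25 mM final); secreted IL-1B measured by AlphaLISA after 16 hr, decreased signal indicating inhibition.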
# Active calls of the source: *; u = inconclusive; x = not tested or not shown. Rows were chosen to be rich in hits. Some 19% of all compounds tested hit in one or more screens of this group. Unless noted, the call rests on the fitted dose curve; in most records, active means well fitted curve in the direction sought with a large enough effect; inconclusive means small, poorly fitted or top-dose-only effect, or another doubt; inactive means no such curve, though single readings can be large; an effect the other way counts as inactive or inconclusive. Unless noted, on the % scale 0 is the no-effect control and ±100 the full control effect.
SMILES,TDP1 cell CPT,HT1080-NT tox,HT1080 IDH1KD tx,TDP1 cell noCPT,IL-1B inflam inh
CCCN(C(=O)c1sc2nc3n(c(=O)c2c1C)CCCC3)c1ccccc1C,18µM*,x,x,u,x
CSc1nc(Cl)c(C#N)c(-c2ccc(C)cc2)n1,9.2µM*,0%,4%,u,8
Cc1cnc(CNc2cc(-c3ccc(N(C)C)cc3)ncn2)cn1,-27%,x,x,-12%,x
COC(=O)c1ccc(C(=O)Nc2cc(Cl)ccc2Cl)cc1NC(=O)c1ccc(N(C)C)cc1,26µM*,5%,-7%,u,-12
Cc1ccc(NC(=O)COC(=O)C2(CC(=O)NC(C)(C)C)CCCC2)cc1C,u,-13%,-14%,u,-92*
CCOc1ccc(S(=O)(=O)N(C)CC(=O)NCc2ccccn2)cc1Cl,7%,2%,3%,0%,0
Cc1nc2ncnn2c(N2CCCC(C(=O)Nc3ccc4c(c3)CCC4)C2)c1C (centres undefined),21µM*,u,-22%,23µM*,-5
CC1CC(C)CN(S(=O)(=O)c2ccc(C(=O)NCCCn3ccnc3)cc2)C1 (centres undefined),29µM*,u,u,u,11
Cc1ccc(-c2nnc(SCC(=O)Nc3cccc(C(=O)N4CCOCC4)c3)n2C)cc1,u,0%,-1%,2%,-3
CC(=O)OC(COc1cccc(C)c1)Cn1cnc2ccccc21 (centres undefined),u,-11%,-7%,16µM*,0
CCCCNC(=O)C[C@@H]1C[C@@]2(C(=O)OCC)CCC=C2N(CCC2=CCCCC2)C1=O,18µM*,0%,-18%,u,-23
Cn1c2ccccc2c2c(C(=O)N3CCN(c4ccccc4)CC3)cn(C3CCCC3)c(=O)c21,26µM*,u,-28%,8.2µM*,-29
CC(C)NC(=S)Nc1ccc(S(=O)(=O)Nc2ncccn2)cc1,1%,2%,1%,-5%,0
Oc1cccc(Nc2c3ccccc3nc3ccccc23)c1,1.2µM*,u,u,1.8µM*,-25
CCC1CN(C(=O)N2CCC(C(=O)NCCN(C)C)CC2)c2ccccc2O1 (centres undefined),2%,x,x,-7%,x
C/C(=N/NC(=O)c1ccc(Br)o1)c1cccc(NC(=O)c2ccc(C)o2)c1,16µM*,-4%,-1%,21µM*,-5
COc1cc(NC(=O)c2cccs2)c(OC)cc1NC(=O)Cc1ccccc1,u,-19%,-17%,23µM*,-54*
COc1ccccc1NC(=O)c1nc(SCc2ccccc2F)ncc1Cl,u,x,x,-7%,x
CCN(CC)c1ccc(C(=O)N2CCc3c([nH]c4ccccc34)C2c2ccc(F)cc2)cc1 (centres undefined),2.9µM*,x,x,u,x
O=C1N=C(N2C=CC(=C3C=CNC=C3)C=C2)/C(=C/N=NC(=O)c2ccccc2)S1,19%,5%,9%,13%,28
CCSc1ncc(Cl)c(C(=O)Nc2ccccc2F)n1,0%,1%,2%,-15%,6
COc1cc(CC(=O)NCCCc2ccccc2)cc(OC)c1OC,u,2%,8%,21µM*,7
CCOc1cc(S(=O)(=O)NCCCn2ccnc2)ccc1Cl,u,-7%,-7%,-16%,11
Cc1ccc(NC(=O)N2CCCC(c3nc(-c4ccc(F)cc4)no3)C2)cc1 (centres undefined),23µM*,1%,3%,u,0
CC1=NN(C(=O)Cc2ccc([N+](=O)[O-])cc2)C(O)(c2cccnc2)C1 (centres undefined),18µM*,u,u,u,-17
O=C(C1CCC(CNS(=O)(=O)c2ccc(Br)s2)CC1)N1CCN(c2ccccc2Cl)CC1 (centres undefined),9.2µM*,x,x,8.2µM*,x
